D2 PAM-1 = positive allosteric modulators of human D2 dopamine receptor; P14416; HEK293 T-REx D2, calcium flux, EC20 dopamine potentiation; potentiation, % at 10 µM; 340,000 tested, 0.34% active;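 active = potentiation over 3 SD above the plate norm, cut at about 30% in these data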; note: 0% is about no effect
Target sequence (P14416 whole entry, looked up): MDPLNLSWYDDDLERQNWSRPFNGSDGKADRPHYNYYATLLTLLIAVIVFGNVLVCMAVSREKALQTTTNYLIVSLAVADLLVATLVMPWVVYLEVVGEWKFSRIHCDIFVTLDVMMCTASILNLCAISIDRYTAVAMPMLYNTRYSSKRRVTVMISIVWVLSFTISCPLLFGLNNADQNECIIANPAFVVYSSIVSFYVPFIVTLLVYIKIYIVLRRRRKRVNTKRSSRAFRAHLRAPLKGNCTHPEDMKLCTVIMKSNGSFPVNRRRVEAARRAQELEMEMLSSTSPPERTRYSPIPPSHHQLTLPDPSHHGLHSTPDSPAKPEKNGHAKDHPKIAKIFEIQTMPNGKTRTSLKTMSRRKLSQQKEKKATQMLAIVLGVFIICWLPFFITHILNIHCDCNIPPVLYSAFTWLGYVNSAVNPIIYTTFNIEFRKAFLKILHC
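Potentiation of an EC20 dopamine calcium response is measured in a force-coupled, tetracycline-inducible Hek293 Trex D2 line. Compound-only kinetic reads over 180 s flag agonists before dopamine addition.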
D2 PAM-2 = positive allosteric modulators of human D2 dopamine receptor | DiscoveRx D2 beta-arrestin cells, luminescence, 90 min; 100% = 57 uM dopamine signal | potentiation, % (test concentration not listed) | 360,000 tested, 0.23% active; in the data active = potentiation above about 50%; inconclusive = mostly about 30% to 49%
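PathHunter beta-arrestin assay in DiscoveRx D2 cells. Compounds were added with an EC20 of dopamine (50 nM final) for 90 min at 37 deg C. Luminescence was read 1 h after detection reagent, with 57 uM dopamine as the EC100 control.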
D2 ag-1 = D2 dopamine receptor (human) agonism; HEK293 T-REx D2 cells, calcium flux agonist mode; activation, % at 2 µM; AID 485358; 340,000 tested, 0.53% active; P14416;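 active = activation over 3 SD above normal in the single-dose calcium agonist read, cut at about 30% in these data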; note: 0% is about no effect
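In this primary screen, compounds producing a positive calcium signal within 180 s of addition to tetracycline-induced, force-coupled HEK293 Trex D2 cells are flagged; cells are dye-loaded with a no-wash calcium kit beforehand.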
D2 ag-2 = activates the human D2 dopamine receptor; activation, % (no concentration beside the values); DiscoveRx PathHunter D2 beta-arrestin, luminescence, 90 min; 100% = 57 uM dopamine signal; AID 624465; P14416; 360,000 tested, 0.084% active; in the data active = activation above about 40%; inconclusive = between about 15% and that limit
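Agonist mode: compounds alone added to overnight-plated D2 PathHunter cells for 90 min at 37 C, with 57 uM final dopamine (EC100) defining full response. Beta-arrestin recruitment detected by chemiluminescent reagent, read after 1 h at ambient temperature.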
D2 antagonist = antagonizes the human D2 dopamine receptor. P14416. HEK293 TREx D2 cells, calcium flux, dopamine EC80. inhibition, % at 10 µM. 340,000 tested, 2% active. AID 485344; in the data active = inhibition above about 30%; inactive = below that, where a call was filed; note: 0% is about no effect
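Compounds are added to dye-loaded, induced HEK293 T-REx cells coupled to calcium release via D2; after a 3 min kinetic read an EC80 dopamine stimulus is given and fluorescence is recorded for 3 more min.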
D3 ag = activates human D3 dopamine receptor beta-arrestin recruitment; shares compounds with D2 ag-1; DiscoveRx D3 beta-arrestin cells, luminescence, 90 min; Potency, µM (top dose mostly 76.9 µM), inactives show at the highest dose activation, usual class: activators; 2,300 tested, 4% active; AID 720506;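 note: potency is the fitted concentration of half-maximal effect; 100% = dopamine control response; nearly all actives have a fitted effect of over 70% in size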
D2 ag-3 = activates human D2 dopamine receptor in D3 counterscreen; DiscoveRx PathHunter D2 beta-arrestin, luminescence, 90 min; response scale: percent relative to full dopamine signal; Potency, µM (doses to about 76.9 µM), without a hit: top-dose activation, actives largely listed as activators; AID 720507; shares compounds with D2 ag-1; 2,300 tested, 5.9% active; note: potency is the fitted concentration of half-maximal effect; % of control where 0% means no effect; nearly all actives have a fitted effect of over 70% in size
Starred values were filed as active, the others as inactive. Most compounds without a hit are left out; they make up all but 2.4% or so of the library. Unless noted, calls come from the whole dose curve; as a rule, active = well fitted activation curve with a large enough effect; inconclusive = small, poorly fitted or top-dose-only effect; inactive = flat fitted curve, though single readings scatter.

How did COc1ccc(NS(=O)(=O)c2ccc(C)c(C(=O)NC3CCN(Cc4ccccc4)CC3)c2)cc1 do in these assays?
D2 PAM-1: -24; D2 PAM-2: -44; D2 ag-1: 0; D2 ag-2: -3; D2 antagonist: 26

What do the screens show for `CN(C)c1ncnc2c1ncn2C1CCCO1` (stereo not given)?
D2 PAM-2: -4; D2 ag-2: -4

How did Cc1c(C)c2ccc(OC(C)C(=O)N3C[C@H]4C[C@@H](C3)c3cccc(=O)n3C4)c(C)c2oc1=O (stereo not given in full) do in these assays?
D2 PAM-1: -5; D2 PAM-2: -20; D2 ag-1: 0; D2 ag-2: -7; D2 antagonist: 15

How did CCc1ccc(Sc2cc(C(=O)NCCCN3CCCC(C)C3)c3ccccc3n2)cc1 (stereo not given) do in these assays?
D2 PAM-1: -15; D2 ag-1: 0

What do the screens show for `Cc1cnc(C(=O)Nc2ccc(S(=O)(=O)NCC(C)C)cc2)cn1`?
D2 PAM-1: -8; D2 PAM-2: -9; D2 ag-1: 15; D2 ag-2: -2; D2 antagonist: 36*; D3 ag: 7%; D2 ag-3: -3%

Results for COc1cccc(NC(=O)CSc2nccn2-c2cccc(OC)c2)c1 ?
D2 PAM-1: -16; D2 PAM-2: -34; D2 ag-1: 1; D2 ag-2: -3; D2 antagonist: -1

Results for O=C(NCCN1CCN(c2cccc(Cl)c2)CC1)C1CCCN(S(=O)(=O)c2cnc[nH]2)C1 (stereo not given) ?
D2 PAM-1: -17; D2 PAM-2: 25; D2 ag-1: 81*; D2 ag-2: 1; D2 antagonist: 81*; D3 ag: inconclusive; D2 ag-3: inconclusive

What do the screens show for `O=C(CN1CCN(c2ccccn2)CC1)Nc1ccccc1Br`?
D2 PAM-1: -21; D2 PAM-2: 10; D2 ag-1: 47*; D2 ag-2: inconclusive; D2 antagonist: 38*; D3 ag: -3%; D2 ag-3: 19%

What do the screens show for `CC(C)(C)c1ccc(OCC(O)CN2CCN(c3ccccn3)CC2)cc1` (stereo not given)?
D2 PAM-1: -21; D2 PAM-2: 55*; D2 ag-1: 86*; D2 ag-2: inconclusive; D2 antagonist: 87*; D3 ag: inconclusive; D2 ag-3: 16µM*

Results for O=c1c(CN2CCN(Cc3ccccc3F)C(CCO)C2)coc2ccccc12 (stereo not given) ?
D2 PAM-1: 1; D2 PAM-2: -11; D2 ag-1: 9; D2 ag-2: 3; D2 antagonist: -19

Results for COC(=O)c1ccc(C(=O)OC)c(NC(=S)N2CCN(c3ccccn3)CC2)c1 ?
D2 PAM-1: -8; D2 PAM-2: 1; D2 ag-1: 51*; D2 ag-2: 1; D2 antagonist: 15; D3 ag: 6%; D2 ag-3: 2%

What do the screens show for `Cc1ccc2c(c1)c1c(c(=O)n(-c3cccc(Cl)c3)c(=O)n1CC(=O)N1CCCC1)n2C`?
D2 PAM-1: 2; D2 ag-1: 1

How did CCOc1ccc(C(=O)Oc2cc(C)[nH]c(=O)c2[N+](=O)[O-])cc1 do in these assays?
D2 PAM-1: 6; D2 PAM-2: -2; D2 ag-1: 0; D2 ag-2: -3; D2 antagonist: 15

Results for CCC(c1nnnn1C1CCCC1)N1CCN(c2ccccc2F)CC1 (stereo not given) ?
D2 PAM-1: -14; D2 PAM-2: -6; D2 ag-1: -1; D2 ag-2: 0; D2 antagonist: 4

High-throughput results: PubChem BioAssay, National Center for Advancing Translational Sciences (NCATS)
